Data from PubChem BioAssay (NCI).
The panel holds about 83,000 compounds, 20% with a hit somewhere; the sample as a whole holds those more often.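 Interpretation: 100, growth as untreated; towards 0, rising growth inhibition; 0, no net growth; 0 to -100, cell death. Compounds scoring below 10 were considered active.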 Calls of active or inactive are those of the source.

What follows are molecules tested on NCI-H522 lung (assay: NCI-60 one-dose screen, 48 h (100 = growth as untreated, 0 = no growth, -100 = all killed)). Conditions: 10 µM unless noted.

SMILES | growth
O=C1CC(c2ccc(O)c(O)c2)Oc2cc(O)c([C@@H]3O[C@H](CO)[C@@H](O)[C@H](O)[C@H]3O)c(O)c21 (some centres undefined) | 100% (inactive)
O=C(NCc1ccccc1)c1ccc2c(c1)NC(=O)[C@@H]1CCCN21 | 91.3% (inactive)
COC(=O)[C@]1(C)CCC[C@]2(C)[C@H]3C[C@H]4C(C(C)C)=C[C@]3(CC[C@H]21)[C@@H]1C(=O)N(CCC#N)C(=O)[C@@H]14 | 75.3% (inactive)
COc1ccc2[nH]c(-c3ccccc3)c(C=C(C#N)C#N)c2c1 | -18.4% (active)
Cc1nn(-c2ccc(-c3ccc(OC(F)(F)F)cc3)cc2)c2nc(-c3ccccc3)nc(N)c12 | 83.7% (inactive)
O=c1c2ccccc2n(CC(O)CN2CCCC2)c2c(Br)cccc12 (centres undefined) | 101% (inactive)
CS(=O)(=O)O[C@@H]1C(=O)N(c2cc3c4ccccc4ccc3c3ccccc23)[C@H]1c1ccc(F)cn1 | -19.9% (active)
CC(C)(C)c1nn(-c2ccccc2)c2c1COCN2Cc1ccc(Cl)cc1 | 4.77% (active)
Cc1cc(NC(=O)CNc2nc(Oc3ccc(F)cc3)nc(-c3ccc(F)cc3)n2)ccc1Cl | 85.7% (inactive)
CC(=O)c1cc2c(N)c(C(=O)Nc3ccccn3)sc2nc1C | 77% (inactive)
CCOC(=O)c1sc(/N=C2\NC(=O)/C(=C/c3ccc(N4CCN(C)CC4)cc3)S2)nc1C | 77.4% (inactive)
Cc1cnc(-c2ccc(-c3ccc(NC(=O)Nc4c(F)cc(F)cc4F)cc3F)c3c2C(=O)NC3)[nH]1 | 37.2% (inactive)
COc1ccc(Nc2cc(NC(=O)CNc3cc(OC)c(Cl)c(OC)c3Cl)ncn2)cc1 | 65.5% (inactive)
Nc1n[nH]c2cccc(C#Cc3cccc(NC(=O)c4cc(N5CCOCC5)cc(C(F)(F)F)c4)c3)c12 | 53.2% (inactive)
CC(C)(C)CC(C)(C)Cc1ccc(OCCOCC[N+](C)(C)Cc2ccccc2)cc1 | 9.27% (active)
CCOCc1cc(C(C)(C)C)ccc1O | 77.9% (inactive)

SMILES | growth
C=C1C(=O)O[C@H]2[C@H]1CC/C(COC(=O)Nc1nc3ccccc3[nH]1)=C\CC[C@@]1(C)O[C@@H]21 | -27.2% (active)
C=C(C)[C@@H]1CC[C@]2(C(=O)n3ccnc3)CC[C@]3(C)[C@H](CC[C@@H]4[C@@]5(C)CCCNC(C)(C)[C@@H]5CC[C@]43C)[C@@H]12 | 50.7% (inactive)
C=C(C)[C@@H]1CC[C@]2(C(=O)O)CC[C@]3(C)[C@H](CC[C@@H]4[C@@]5(C)C[C@@H](CC#Cc6ccccc6C)C(=O)C(C)(C)[C@@H]5CC[C@]43C)[C@@H]12 | -4.68% (active)
Clc1ccc2c(NCCCNC3CCCCC3)ccnc2c1 | 107% (inactive)
c1cc(CNC23CC4CC(CC(C4)C2)C3)cc(C[N+](Cc2cccc(CNC34CC5CC(CC(C5)C3)C4)c2)(Cc2cccc(CNC34CC5CC(CC(C5)C3)C4)c2)Cc2cccc(CNC34CC5CC(CC(C5)C3)C4)c2)c1 (centres undefined) | -56.4% [42 µM] (active)
O=C1CCc2ccccc2N1 | 101% (inactive)
Cc1cnc(SCc2ccc(Cl)cc2Cl)nc1Nc1ccc(Cl)c(Cl)c1 | 66.7% (inactive)
COc1cc(C2=NN(C(C)=O)C(c3cccc(Nc4ccnc5cc(C(F)(F)F)ccc45)c3)C2)cc(OC)c1OC (centres undefined) | 55.7% (inactive)
CCOC(=O)c1c(-c2ccc(O)cc2)c(C#N)c2c(C#N)c(N)nn2c1N | 39.2% (inactive)
CN(C)CCCn1c2c(c3cc(-c4ccco4)ccc3c1=O)C(=O)c1ccccc1-2 | 59.9% (inactive)
COc1cc(/C=N/Nc2nc(-c3ccc(F)cc3)c(C#N)c(N3CCOCC3)n2)ccc1O | 99.3% (inactive)
COc1cc(-c2csc(NC(=O)Nc3ccc(Cl)cc3)n2)cc(OC)c1OC | 3.25% (active)
N#CCNc1ccc(C(=O)O)cc1 | 90.4% (inactive)
CCOC(=O)c1ccc(Nc2ncnc3ccc(NC(=O)c4ccccc4)cc23)cc1 | 73.3% (inactive)
COC(=O)/C=C/c1cc(OC(C)=O)c2c(c1)C(C(=O)OC)C(c1ccc(OC(C)=O)c(OC(C)=O)c1)O2 (centres undefined) | -20.8% (active)

These molecules were tested on A549/ATCC NSCLC in the same assay as above. Conditions: 10 µM unless noted.

SMILES | growth
O=C1CC(c2ccc(O)c(O)c2)Oc2cc(O)c([C@@H]3O[C@H](CO)[C@@H](O)[C@H](O)[C@H]3O)c(O)c21 (some centres undefined) | 94.8% (inactive)
O=C(NCc1ccccc1)c1ccc2c(c1)NC(=O)[C@@H]1CCCN21 | 106% (inactive)
CCc1ccc(OCc2ccccc2C(=O)Nc2ccc3nc(C)cc(N)c3c2)cc1 | -73.6% (active)
CSc1cccc(NC(=O)Nc2nc3c(C)cccc3s2)c1 | 95.1% (inactive)
COC(=O)[C@]1(C)CCC[C@]2(C)[C@H]3C[C@H]4C(C(C)C)=C[C@]3(CC[C@H]21)[C@@H]1C(=O)N(CCC#N)C(=O)[C@@H]14 | 86% (inactive)
CC1=C(CCCOC(=O)NCCCl)C2=C(C)C3(CC3)[C@@](C)(O)C(=O)C2=C1 | 17.9% (inactive)
COc1ccc2[nH]c(-c3ccccc3)c(C=C(C#N)C#N)c2c1 | 37% (inactive)
Cc1nn(-c2ccc(-c3ccc(OC(F)(F)F)cc3)cc2)c2nc(-c3ccccc3)nc(N)c12 | 85.2% (inactive)
O=S(=O)(O)c1ccc(N=NSc2ccc3ccccc3c2)cc1 | 100% (inactive)
O=c1c2ccccc2n(CC(O)CN2CCCC2)c2c(Br)cccc12 (centres undefined) | 87% (inactive)
CS(=O)(=O)O[C@@H]1C(=O)N(c2cc3c4ccccc4ccc3c3ccccc23)[C@H]1c1ccc(F)cn1 | 47.1% (inactive)
CC(C)(C)c1nn(-c2ccccc2)c2c1COCN2Cc1ccc(Cl)cc1 | 115% (inactive)
Cc1cc(NC(=O)CNc2nc(Oc3ccc(F)cc3)nc(-c3ccc(F)cc3)n2)ccc1Cl | 87.1% (inactive)
CC(=O)c1cc2c(N)c(C(=O)Nc3ccccn3)sc2nc1C | 48.7% (inactive)
CCOC(=O)c1sc(/N=C2\NC(=O)/C(=C/c3ccc(N4CCN(C)CC4)cc3)S2)nc1C | 89.6% (inactive)
O=C(/C(=C/c1ccc([N+](=O)[O-])cc1)SCc1ccc(F)cc1)c1ccc(Cl)cc1 | 86.8% (inactive)
Cc1cnc(-c2ccc(-c3ccc(NC(=O)Nc4c(F)cc(F)cc4F)cc3F)c3c2C(=O)NC3)[nH]1 | 45.2% (inactive)
COc1ccc(Nc2cc(NC(=O)CNc3cc(OC)c(Cl)c(OC)c3Cl)ncn2)cc1 | 71.1% (inactive)
Nc1n[nH]c2cccc(C#Cc3cccc(NC(=O)c4cc(N5CCOCC5)cc(C(F)(F)F)c4)c3)c12 | 69.5% (inactive)

SMILES | growth
CC(C)(C)CC(C)(C)Cc1ccc(OCCOCC[N+](C)(C)Cc2ccccc2)cc1 | 71.8% (inactive)
CCOCc1cc(C(C)(C)C)ccc1O | 90.4% (inactive)
C=C1C(=O)O[C@H]2[C@H]1CC/C(COC(=O)Nc1nc3ccccc3[nH]1)=C\CC[C@@]1(C)O[C@@H]21 | 95.5% (inactive)
C=C(C)[C@@H]1CC[C@]2(C(=O)n3ccnc3)CC[C@]3(C)[C@H](CC[C@@H]4[C@@]5(C)CCCNC(C)(C)[C@@H]5CC[C@]43C)[C@@H]12 | 23% (inactive)
C=C(C)[C@@H]1CC[C@]2(C(=O)O)CC[C@]3(C)[C@H](CC[C@@H]4[C@@]5(C)C[C@@H](CC#Cc6ccccc6C)C(=O)C(C)(C)[C@@H]5CC[C@]43C)[C@@H]12 | 26.7% (inactive)
Clc1ccc2c(NCCCNC3CCCCC3)ccnc2c1 | 120% (inactive)
CN(C)C(CNc1oc(-c2cccc3ccccc23)nc1C#N)c1ccco1 (centres undefined) | 91.6% (inactive)
c1cc(CNC23CC4CC(CC(C4)C2)C3)cc(C[N+](Cc2cccc(CNC34CC5CC(CC(C5)C3)C4)c2)(Cc2cccc(CNC34CC5CC(CC(C5)C3)C4)c2)Cc2cccc(CNC34CC5CC(CC(C5)C3)C4)c2)c1 (centres undefined) | 16.2% [42 µM] (inactive)
O=C1CCc2ccccc2N1 | 101% (inactive)
Cc1cnc(SCc2ccc(Cl)cc2Cl)nc1Nc1ccc(Cl)c(Cl)c1 | 78.2% (inactive)
COc1cc(C2=NN(C(C)=O)C(c3cccc(Nc4ccnc5cc(C(F)(F)F)ccc45)c3)C2)cc(OC)c1OC (centres undefined) | 53.1% (inactive)
CCOC(=O)c1c(-c2ccc(O)cc2)c(C#N)c2c(C#N)c(N)nn2c1N | 80.7% (inactive)
CN(C)CCCn1c2c(c3cc(-c4ccco4)ccc3c1=O)C(=O)c1ccccc1-2 | 67.7% (inactive)
Nc1cc(N)c(S(=O)(=O)O)cc1N=Nc1cc([N+](=O)[O-])ccc1O | 95.7% (inactive)
COc1cc(/C=N/Nc2nc(-c3ccc(F)cc3)c(C#N)c(N3CCOCC3)n2)ccc1O | 89.6% (inactive)
COc1cc(-c2csc(NC(=O)Nc3ccc(Cl)cc3)n2)cc(OC)c1OC | 17.8% (inactive)
N#CCNc1ccc(C(=O)O)cc1 | 87% (inactive)
CCOC(=O)c1ccc(Nc2ncnc3ccc(NC(=O)c4ccccc4)cc23)cc1 | 91.5% (inactive)
COC(=O)/C=C/c1cc(OC(C)=O)c2c(c1)C(C(=O)OC)C(c1ccc(OC(C)=O)c(OC(C)=O)c1)O2 (centres undefined) | 37.4% (inactive)
